Reference: paper PMC11062922 (Nature Chemical Biology, 2023)
Read-outs that look alike come from different tables or passages of the source.

Assays:
Design in all cases: species or system human, MV4-11 + K-562 + COLO205 + SK-N-BE2 + OVCAR-8
EGFR = conditions: read-out: apparent Kd, n = 1
TESK2 = conditions: read-out: apparent Kd; compound concentrations: 100 nM and 1000 nM (sheet 'Samples'), CATDS: 0.39865436806100402; n = 1
FECH = conditions: read-out: apparent Kd, compound concentrations: 100 nM and 1000 nM (sheet 'Samples'), n = 1
FLT3 = conditions: read-out: apparent Kd; compound concentrations: 100 nM and 1000 nM (sheet 'Samples'), CATDS: 0.119493571435742; n = 1
MELK = conditions: read-out: apparent Kd; compound concentrations: 100 nM and 1000 nM (sheet 'Samples'), CATDS: 0.102611877302843; n = 1
MERTK = conditions: read-out: apparent Kd; compound concentrations: 100 nM and 1000 nM (sheet 'Samples'), CATDS: 0.11247191939654499; n = 1
PDGFRB = conditions: read-out: apparent Kd; compound concentrations: 100 nM and 1000 nM (sheet 'Samples'), CATDS: 0.104628993679762; n = 1
RET = conditions: read-out: apparent Kd; compound concentrations: 100 nM and 1000 nM (sheet 'Samples'), CATDS: 0.43241388330783698; n = 1
SIK2 = conditions: read-out: apparent Kd; compound concentrations: 100 nM and 1000 nM (sheet 'Samples'), CATDS: 0.136273413737004; n = 1
ERBB3 = conditions: read-out: apparent Kd, compound concentrations: 100 nM and 1000 nM (sheet 'Samples'), n = 1
MAP2K5 = conditions: read-out: apparent Kd, n = 1
RIPK2 = conditions: read-out: apparent Kd, n = 1
FYN = conditions: read-out: apparent Kd; compound concentrations: 100 nM and 1000 nM (sheet 'Samples'), CATDS: 0.114580255038188; n = 1
HCK = conditions: read-out: apparent Kd; compound concentrations: 100 nM and 1000 nM (sheet 'Samples'), CATDS: 0.242489240886436; n = 1
LCK = conditions: read-out: apparent Kd; compound concentrations: 100 nM and 1000 nM (sheet 'Samples'), CATDS: 0.10096254508192699; n = 1
LYN = conditions: read-out: apparent Kd; compound concentrations: 100 nM and 1000 nM (sheet 'Samples'), CATDS: 8.32238060167768E-2; n = 1
RIPK3 = conditions: read-out: apparent Kd; compound concentrations: 100 nM and 1000 nM (sheet 'Samples'), CATDS: 6.5605703607897303E-2; n = 1
SRC = conditions: read-out: apparent Kd; compound concentrations: 100 nM and 1000 nM (sheet 'Samples'), CATDS: 0.138583252116979; n = 1
YES1 = conditions: read-out: apparent Kd, n = 1
PGK1 = conditions: read-out: apparent Kd; compound concentrations:100 nM and 1000 nM (sheet 'Samples'); n = 1
EIF5B = conditions: read-out: apparent Kd; compound concentrations: 100 nM and 1000 nM (sheet 'Samples'), CATDS: 0.290212668862731; n = 1
PLK1 = conditions: read-out: apparent Kd; compound concentrations: 100 nM and 1000 nM (sheet 'Samples'), CATDS: 0.37077800289250101; n = 1
VDAC3 = conditions: read-out: apparent Kd; compound concentrations: 100 nM and 1000 nM (sheet 'Samples'), CATDS: 0.46722570663248902; n = 1
EPHB6 = conditions: read-out: apparent Kd, n = 1
MAP4K5 = conditions: read-out: apparent Kd; compound concentrations: 100 nM and 1000 nM (sheet 'Samples'), CATDS: 0.26674698552626502; n = 1
NLK = conditions: read-out: apparent Kd; compound concentrations: 100 nM and 1000 nM (sheet 'Samples'), CATDS: 0.30347996318959403; n = 1
JAK2 = conditions: read-out: apparent Kd; compound concentrations:100 nM and 1000 nM (sheet 'Samples'); n = 1
PRKACG = conditions: read-out: apparent Kd; compound concentrations:100 nM and 1000 nM (sheet 'Samples'); n = 1
NQO1 = conditions: read-out: apparent Kd; compound concentrations: 100 nM and 1000 nM (sheet 'Samples'), CATDS: 0.35542679551124801; n = 1
NQO2 = conditions: read-out: apparent Kd; compound concentrations:100 nM and 1000 nM (sheet 'Samples'); n = 1
MAP3K12 = conditions: read-out: apparent Kd; compound concentrations: 100 nM and 1000 nM (sheet 'Samples'), CATDS: 0.23080963599757501; n = 1
PIK3CD = conditions: read-out: apparent Kd; compound concentrations: 100 nM and 1000 nM (sheet 'Samples'), CATDS: 0.65461148719951301; n = 1
[1] = compound concentrations: 100 nM and 1000 nM (sheet 'Samples'), CATDS: 1
[2] = compound concentrations:100 nM and 1000 nM (sheet 'Samples')

## Cl.O=S(=O)(CCNCc1ccc(-c2ccc3ncnc(Nc4ccc(OCc5cccc(F)c5)c(Cl)c4)c3c2)o1)c1ccccc1 [GW633459A]
EGFR; compound concentrations: 100 nM and 1000 nM (sheet 'Samples'), CATDS: 0.67043836864821504
  potency estimated from few doses: 0.597 µM
TESK2
  potency estimated from few doses: 1.83 µM

## CCNC(=O)O[C@H]1CN[C@H](C#Cc2cc3ncnc(Nc4ccc(OCc5cccc(F)c5)c(Cl)c4)c3s2)C1 [GSK192082A]
EGFR; [1]
  potency estimated from few doses: 0.177 µM

## COc1cc2c(cc1OC)C(=C(Nc1ccccc1)c1cccc(CN)c1)C(=O)N2 [BIBF0846CL]
FECH; CATDS: 0.35888442724353598
  potency estimated from few doses: 0.0621 µM
FLT3
  potency estimated from few doses: 0.829 µM
MELK
  potency estimated from few doses: 1.41 µM
MERTK
  potency estimated from few doses: 1.01 µM
PDGFRB
  potency estimated from few doses: 1.31 µM
RET
  potency estimated from few doses: 0.0453 µM
SIK2
  potency estimated from few doses: 0.56 µM

## Cl.Nc1c(C(=O)c2ccc(CCCN3CCOCC3)cc2)cnn1-c1ccc(F)cc1 [RO1153427-001]
ERBB3; CATDS: 1
  potency estimated from few doses: 1.82 µM

## Cl.O=C(O[C@H]1CN[C@H](C#Cc2cc3ncnc(Nc4ccc5c(cnn5Cc5ccccc5)c4)c3s2)C1)N1CCOCC1 [GSK200398A_KCGS]
EGFR; [2]
  potency estimated from few doses: 0.0267 µM
MAP2K5; [2]
  potency estimated from few doses: 2.2 µM
RIPK2; [2]
  potency estimated from few doses: 0.936 µM

## CS(=O)(=O)CCNCc1coc(-c2ccc3ncnc(Nc4ccc(OCc5ccccc5)cc4)c3c2)c1 [GW566221B]
EGFR; compound concentrations: 100 nM and 1000 nM (sheet 'Samples'), CATDS: 0.90978509927548601
  potency estimated from few doses: 0.0438 µM
RIPK2; compound concentrations: 100 nM and 1000 nM (sheet 'Samples'), CATDS: 0.34472781375122202
  potency estimated from few doses: 0.839 µM

## O=C(NCCCN1CCOCC1)c1cccc(Nc2nccc(Nc3ccc(Oc4ccccc4)cc3)n2)c1 [GW663929X]
ERBB3; CATDS: 6.7979180467830594E-2
  potency estimated from few doses: 1.55 µM
FYN
  potency estimated from few doses: 0.343 µM
HCK
  potency estimated from few doses: 0.0967 µM
LCK
  potency estimated from few doses: 0.455 µM
LYN
  potency estimated from few doses: 0.756 µM
MAP2K5; compound concentrations: 100 nM and 1000 nM (sheet 'Samples'), CATDS: 7.7428617985082396E-2
  potency estimated from few doses: 0.947 µM
RIPK2; compound concentrations: 100 nM and 1000 nM (sheet 'Samples'), CATDS: 0.16454989385531299
  potency estimated from few doses: 0.175 µM
RIPK3
  potency estimated from few doses: 1.82 µM
SRC
  potency estimated from few doses: 0.236 µM
YES1; compound concentrations: 100 nM and 1000 nM (sheet 'Samples'), CATDS: 0.11029012837176901
  potency estimated from few doses: 0.373 µM

## CS(=O)(=O)CCNCc1nc(-c2ccc3ncnc(Nc4ccc(OCc5cccc(F)c5)c(Cl)c4)c3c2)cs1.Cl [GW583340C]
EGFR; compound concentrations: 100 nM and 1000 nM (sheet 'Samples'), CATDS: 0.528390210256103
  potency estimated from few doses: 0.0963 µM
PGK1
  potency estimated from few doses: 0.119 µM

## COc1ccc(COc2cc(-n3cnc4ccccc43)sc2C(N)=O)cc1 [GSK1024304A]
EIF5B
  potency estimated from few doses: 1.71 µM
FECH; CATDS: 0.34999062122036301
  potency estimated from few doses: 1.15 µM
PLK1
  potency estimated from few doses: 1.03 µM

## Cc1nnc(-c2cccc(-c3ccc(C(=O)NCC4CC4)cc3)c2)o1 [GW734508X]
FECH; CATDS: 0.53771916993111701
  potency estimated from few doses: 1.5 µM
VDAC3
  potency estimated from few doses: 1.99 µM

## Nc1ncc(-c2ccncc2)c2scc(-c3ccc4c(c3)CCN4C(=O)Cc3ccccc3)c12 [GSK2592465A]
EPHB6; compound concentrations: 100 nM and 1000 nM (sheet 'Samples'), CATDS: 0.25930053020636601
  potency estimated from few doses: 0.885 µM
ERBB3; CATDS: 0.19609805104920999
  potency estimated from few doses: 1.7 µM
MAP4K5
  potency estimated from few doses: 0.837 µM
NLK
  potency estimated from few doses: 0.66 µM

## O=C(O)C(F)(F)F.O=S1CCN(Cc2ccc(-c3ccc4ncnc(Nc5ccc(OCc6cccc(F)c6)c(Cl)c5)c4c3)o2)CC1 [GW576609A]
EGFR; compound concentrations: 100 nM and 1000 nM (sheet 'Samples'), CATDS: 0.496271215913483
  potency estimated from few doses: 0.306 µM
JAK2
  potency estimated from few doses: 1.05 µM
PRKACG
  potency estimated from few doses: 0.781 µM

## CS(=O)(=O)CCN(CC#N)Cc1ccc(-c2ccc3ncnc(Nc4ccc(OCc5cccc(F)c5)c(Cl)c4)c3c2)o1 [GW616030X]
EGFR; [1]
  potency estimated from few doses: 0.244 µM

## CN(C)C(=O)O[C@@H]1CN[C@@H](C#Cc2cc3ncnc(Nc4ccc(OCc5cccc(F)c5)c(Cl)c4)c3s2)C1 [GSK238063A]
EGFR; compound concentrations: 100 nM and 1000 nM (sheet 'Samples'), CATDS: 0.84282841422731203
  potency estimated from few doses: 0.175 µM
NQO1
  potency estimated from few doses: 1.7 µM

## Cc1cc(-c2ccccn2)cc(C)c1/C=C/c1cncc(-c2nn[nH]n2)c1.Cl [GW459057A]
EPHB6; [2]
  potency estimated from few doses: 0.162 µM
NQO2
  potency estimated from few doses: 1.42 µM

## COc1cc2ncnc(Nc3ccc4c(cnn4Cc4ccccc4)c3)c2cc1OC.Cl [GW282449A]
EGFR; [2]
  potency estimated from few doses: 0.00129 µM
MAP2K5; [2]
  potency estimated from few doses: 1.12 µM
RIPK2; [2]
  potency estimated from few doses: 0.21 µM
YES1; [2]
  potency estimated from few doses: 1.11 µM

## Cl.Fc1ccccc1COc1ccc(Nc2ncnc3ccc(-c4nnc(C(F)(F)F)o4)cc23)cc1Cl [GW424170A]
EGFR; compound concentrations: 100 nM and 1000 nM (sheet 'Samples'), CATDS: 0.318491462582081
  potency estimated from few doses: 0.448 µM
MAP3K12
  potency estimated from few doses: 1.29 µM
PIK3CD
  potency estimated from few doses: 0.104 µM
